Source: PubChem BioAssay AID1259343 (VanderVen Lab, College of Veterinary Medicine, Cornell …, 2017)
The campaign covered roughly 6,200 compounds. About 2,900 (47%) were called active. The set was probably picked from earlier hits. The list shows a part of the results. Unmarked numbers belong to inactive results. Rule as the data show it: active = inhibition above about 50%; inactive = the rest.

Assay: Mycobacterium tuberculosis growth inhibition, primary screen (AID 1259343)
Conditions: inhibition: at 10 µM, hits give high values; outcome: 10 uM

SMILES	inhibition
Cc1cc(C)c(CNC(=O)c2ccc3ccccc3n2)c(=O)[nH]1	70.6% (active)
CCOc1cc(S(=O)(=O)N2CCCCC2CC)ccc1Br (stereo not given)	-6.56%
O=[N+]([O-])c1ccc(Sc2nnc(-c3ccco3)o2)c([N+](=O)[O-])c1	57.5% (active)
O=C(NCc1ccc(Cl)cc1)c1c(O)nc2ccccn2c1=O	25.1%
COC(=O)c1cc(-c2ccc3c(c2)CC(C)O3)on1 (stereo not given)	45.8%
CCCCCCCCNC(=O)c1ccc(Br)o1	74.9% (active)
CCCCCCCCc1ccc(CCC(N)(CO)CO)cc1	92% (active)
O=C(c1cnc2cc3c(cc2c1)OC1(CCCC1)O3)c1ccccc1O	-7.11%
Nc1ccccc1Cc1ccc(O)cc1	30.5%
C=CCn1cnc2c(c1=O)c1nc3ccccc3nc1n2CCC(C)C	12.7%
c1nc(Nc2ccc3c(c2)OCCO3)c2c3c(sc2n1)CCCC3	-26.9%
COc1ccc(/C=C(/C#N)c2c[nH]c3ccccc23)cc1	33.9%
Brc1cc(CNc2cccnc2N2CCCC2)cs1	21.1%
COc1ccc(-c2nnc(CSC(=S)N3CCCC3)o2)cc1	84.2% (active)
Clc1cccc(N2CCN(c3nnnn3-c3ccccc3)CC2)c1	-17.8%
Fc1ccc(COc2ccc(-c3nnco3)cc2)c(Cl)c1	55.8% (active)
Cc1ccc(CSc2nc(CC(=O)NC3CC3)cs2)cc1	50%
Cc1ccc(C(O)c2ncc(-c3ccc(C(F)(F)F)cc3)[nH]2)cc1F (stereo not given)	61.8% (active)
O=C(OCc1cc2c(cc1Br)OCO2)c1cccc(O)c1	-12.8%
Cc1ccccc1CCC1CCCN(Cc2nnc(-c3ccco3)o2)C1 (stereo not given)	2.39%
O=C(O)c1cncnc1/C=C/c1ccccc1Br	3.04%
Cc1ccc(CSc2nc(CC(=O)NCCC(C)C)cs2)cc1	5.27%
O=S(=O)(NCC1CCC(c2ccccc2)CC1)C1CCOCC1 (stereo not given)	-0.68%
CCc1ccc(NC(=O)CCn2cnc3c([nH]c4ccccc43)c2=O)cc1	95.4% (active)
c1cc2c(cc1-c1csc(NCC3CCC3)n1)OCCCO2	3.11%
O=C(Cc1coc(-c2ccccc2)n1)NC1CCCC1	21.1%
COc1ncc(C(=O)N2CCCC(COc3cccc(F)c3)C2)cn1 (stereo not given)	36.7%

SMILES	inhibition
COc1cc(N/N=C(/C)c2cccc(C(F)(F)F)c2)nc(SC)n1	41.1%
O=C(Nc1ccc(Cl)c(Cl)c1)c1occc1COc1ccccc1	32.6%
Clc1cccc(C2C=C(c3ccc(-c4ccccc4)cc3)Nc3nnnn32)c1Cl (stereo not given)	93.5% (active)
Cc1cc(NC(=O)CSc2ccc(-c3ccc(C)c(C)c3)nn2)no1	33.5%
O=S(=O)(Nc1ncnc2sc3c(c12)CCC3)c1cccs1	101% (active)
O=C(Cn1cnc([N+](=O)[O-])n1)Nc1cc(Oc2cccc(Cl)c2)cc([N+](=O)[O-])c1	-2.49%
COc1cc(C=Cc2ccc3ccccc3n2)cc(Br)c1O	73.5% (active)
Cc1nc2sc3c(c2c(=O)n1NC(=S)NC(=O)C12CC4CC(CC(C4)C1)C2)CCCC3	67.3% (active)
COCCOc1ccc(CNS(=O)(=O)c2ccc(F)c(Cl)c2)cc1	30.9%
O=C(/C=C/c1cc(C(F)(F)F)ccc1Cl)NCc1ccon1	-0.62%
Fc1c(F)c(F)c(Cn2nnc(-c3ccccc3)n2)c(F)c1F	26.7%
Cc1cc(NC(=O)c2cccc(C(F)(F)F)c2)n(-c2nc3c(c(=O)[nH]2)CCC3)n1	100% (active)
Nc1ccc(S(=O)(=O)Nc2ccc([N+](=O)[O-])cc2O)cc1	53.9% (active)
CN1CCN(Cn2nc(-c3ccc4c(c3)OCO4)oc2=S)CC1	86.7% (active)
COc1ccc2c(=O)c3c(oc2c1)C(=O)N(c1nccs1)C3c1ccccc1 (stereo not given)	11.9%
Cc1ccc2nc(C3CCN(c4nncc(-c5ccc(Cl)cc5)n4)CC3)[nH]c2c1	37.6%
N#Cc1ccc(CON=Cc2ccc(OC(F)F)cc2)cc1	-4.56%
CCCCCN(C)C(=O)c1cc(-c2ccc3ccccc3c2)on1	94% (active)
Oc1c(C(c2ccc(F)cc2)N2CCOCC2)ccc2cccnc12 (stereo not given)	82.2% (active)
COc1ccc(Nc2ccc(Nc3ccc([N+](=O)[O-])cc3[N+](=O)[O-])cc2)cc1	94.7% (active)
C=CC(=O)Nc1cccc(Sc2nc(Nc3ccc(N4CCN(C)CC4)cc3)ncc2Cl)c1	33.2%
Clc1ccc(-c2nnc(CSc3nncs3)o2)cc1	97.2% (active)
Oc1ccc(Br)cc1C=NNc1ccc(F)cc1F	58.9% (active)
COc1cccc(-c2ccccc2NC(=O)C2CCN(CC(C)c3ccccc3)CC2)c1 (stereo not given)	74.2% (active)
CNC(=O)NC(=O)C(C)Sc1nnc(SCC(C)C)s1 (stereo not given)	89.7% (active)
O=[N+]([O-])c1ccc(Cl)c(S(=O)(=O)Nc2ccc(F)cc2Cl)c1	78.2% (active)
CCCCc1ccc(NC(=O)CSc2n[nH]c(=O)c3cc(-c4ccco4)nn23)cc1	98.1% (active)

SMILES	inhibition
Cc1ccc(CNc2nccn(-c3cc(C)cc(C)c3)c2=O)cc1	53.9% (active)
CC(=NNc1nc2ccccc2s1)c1cc2ccccc2o1	3.87%
O=C(Cc1cc(-c2cc3ccccc3o2)on1)NCc1ccco1	91.1% (active)
c1ccc2sc(CSc3nc4ccccc4s3)nc2c1	95.9% (active)
CN(C1CCCCC1)S(=O)(=O)N1CCc2ccccc21	98.1% (active)
COc1ccc(OCc2cc(C(=O)N(C)CC3CCCCO3)no2)c(Cl)c1 (stereo not given)	inactive
COc1ccc(NC(=O)c2ccc(-c3ccc(C(C)=O)cc3)o2)cn1	-28.8%
N#Cc1cccc(NC(=O)C2C3CC4CC(C3)CC2C4)c1 (stereo not given)	28.5%
CC(C)=CCN1N=C(c2ccccc2)C(O)O1 (stereo not given)	86% (active)
CCn1c(SCC(=O)c2cc(C)ccc2C)nnc1-c1ccco1	52.6% (active)
OCC1(Cc2ccccc2)CCCN(Cc2ccc(OC(F)(F)F)cc2)C1 (stereo not given)	20.7%
Cc1ccc(S(=O)(=O)NC(=O)c2cccc(F)c2)cc1C	79% (active)
O=C(NC1(c2ccccc2)CC1)c1cc(COc2cccc(C(F)(F)F)c2)on1	88.1% (active)
COc1cccc(-c2cnnc(N3CCC(OCc4ccccc4)CC3)n2)c1	30.1%
COc1ccc(Nc2nc3cc(Cl)ccc3o2)cc1Cl	21.2%
NC(Cc1ccc(F)cc1)c1csc(Nc2cc(Oc3ccccc3)ncn2)n1 (stereo not given)	54.2% (active)
CCOc1ccc2ccccc2c1C(=O)Nc1cc(C)nn1-c1nc(C)cc(=O)[nH]1	101% (active)
Cc1cc(=O)[nH]c(-n2nc(C)cc2NC(=O)c2cccc3ccccc23)n1	101% (active)
COc1cc(NC(=O)C2(c3ccccc3)CC2)c(OC)cc1Cl	16.5%
Cc1cc(/C=C/c2ccc3cc(N(C)C)ccc3[n+]2C)c(C)n1-c1ccccc1	48.1%
c1nc(N2CCCCC2)c2c3c(sc2n1)CCCC3	30%
CC(C)Sc1n[nH]c(=S)s1	-48.8%
CC(=O)Nc1ccc(C(=O)NC2CCC3CCCCC3C2)cc1 (stereo not given)	-37.5%
CC(C)c1ccc(S(=O)(=O)c2ccc(Cl)cc2)cc1	-10.2%
CCC1CCc2sc(C(=O)O)cc2C1 (stereo not given)	85.9% (active)
Cc1cc(NCCN(C)C)n2nc(C(F)(F)F)c(-c3ccccc3)c2n1	45%
Cc1cc(=O)[nH]c(-n2nc(C3CC3)cc2NC(=O)C23CC4CC(CC(C4)C2)C3)n1	99.1% (active)

SMILES	inhibition
COc1ccc(NC(=O)N2CCCC(C(=O)c3cccc(OC(C)C)c3)C2)cc1OC (stereo not given)	19%
CC(=O)Nc1ccc(NC(=O)Cn2nc(C)c([N+](=O)[O-])c2C)cc1	92.6% (active)
C=CCNC(=S)Nc1ccc(Cl)c(Cl)c1	21.1%
CC1Cc2cc(-c3cc(CC(=O)NCCC4=CCCCC4)no3)ccc2O1 (stereo not given)	73.2% (active)
CNS(=O)(=O)c1ccc2c(c1)CCN2C(=O)c1ccc(F)cc1F	32%
Cc1ccc(NS(=O)(=O)c2ccc(F)cc2[N+](=O)[O-])c(F)c1	50.2% (active)
C(=Nn1c(-c2ccco2)csc1=NC1CCCCC1)c1ccccn1	-7.16%
CC1Cc2ccccc2N1Cc1cccc(C(N)=O)c1 (stereo not given)	25.1%
Cc1csc2nc(O)c(C(=O)NCc3ccc(F)cc3)c(=O)n12	74.4% (active)
CNC(=O)NC(=O)COc1ccc(-c2ccccc2)cc1Cl	40.5%
O=C(CCc1n[nH]c(=S)[nH]c1=O)NCc1cccc(C(F)(F)F)c1	-13.8%
O=S(=O)(Nc1ccc(Br)cc1)c1ccc(Br)s1	96.8% (active)
CCOc1ccc(Nc2ncnc3c2nnn3C)cc1	16.3%
O=c1ccc(-c2ccc(Br)cc2)nn1Cc1cccc(F)c1	-4.34%
CCCc1cc(=O)[nH]c(-n2nc(C)cc2NC(=O)C23CC4CC(CC(C4)C2)C3)n1	100% (active)
O=C1C(=O)N(C2CCCC2)C(=O)N1CC1CCCCC1	-11.3%
CC1c2cccn2CCN1Cc1csc(Nc2ccccc2)n1 (stereo not given)	20.8%
O=c1[nH]c(=S)[nH]c(O)c1N=Nc1ccc(F)cc1	104% (active)
O=c1c(Cl)c(Cl)cnn1-c1ccc(N2CCOC(c3ccccc3)C2)c(Cl)c1 (stereo not given)	16.1%
CC1(C)CC(=O)C(Sc2ccc(Br)cc2)=C(O)C1	57.1% (active)
FC(F)(F)c1nc(Nc2ccc3c(c2)OCCCO3)c2ccccc2n1	100% (active)
CCCSc1nnc(NCc2ccc(OC)cc2)s1	33.5%
Cc1ccccc1C1CCCN(Cc2nc(CC3CC3)no2)C1 (stereo not given)	17%
CCCc1cc(=O)[nH]c(-n2nc(C)cc2NC(=O)c2cccc3ccccc23)n1	102% (active)
